Among the data in PubChem BioAssay (Tox21) are Potency values, retold here.

The nature of assay [1]: qHTS assay to identify aromatase inhibitors - cell viability counter screen (AID 743084;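 further: cells stimulated with testosterone during compound exposure; nearly all actives have a fitted effect of over 55% in size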). (qHTS replaces the single test concentration by a dilution series.)
Assay [2] deals with Aryl hydrocarbon receptor (Homo sapiens) (UniProt P35869). Put plainly: qHTS assay to identify small molecule that activate the aryl hydrocarbon receptor (AhR) signaling pathway (AID 743085). Further: nearly all actives have a fitted effect of over 15% in size. Further: potency means the concentration at half of the fitted maximal effect.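 On activation: HG2L7.5c1 human HepG2 liver cells with stably integrated DRE-driven firefly reporter; series mostly up to about 70 µM.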 In outline: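 HepG2 cells (HG2L7.5c1) stably carrying a firefly luciferase reporter driven by 20 dioxin responsive elements were exposed to compound for 24 h at 37C after a 5 h settling period; luminescence rise (ONE-Glo) indicated activation.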
Sequence of Aryl hydrocarbon receptor (Homo sapiens) (P35869 whole entry, looked up): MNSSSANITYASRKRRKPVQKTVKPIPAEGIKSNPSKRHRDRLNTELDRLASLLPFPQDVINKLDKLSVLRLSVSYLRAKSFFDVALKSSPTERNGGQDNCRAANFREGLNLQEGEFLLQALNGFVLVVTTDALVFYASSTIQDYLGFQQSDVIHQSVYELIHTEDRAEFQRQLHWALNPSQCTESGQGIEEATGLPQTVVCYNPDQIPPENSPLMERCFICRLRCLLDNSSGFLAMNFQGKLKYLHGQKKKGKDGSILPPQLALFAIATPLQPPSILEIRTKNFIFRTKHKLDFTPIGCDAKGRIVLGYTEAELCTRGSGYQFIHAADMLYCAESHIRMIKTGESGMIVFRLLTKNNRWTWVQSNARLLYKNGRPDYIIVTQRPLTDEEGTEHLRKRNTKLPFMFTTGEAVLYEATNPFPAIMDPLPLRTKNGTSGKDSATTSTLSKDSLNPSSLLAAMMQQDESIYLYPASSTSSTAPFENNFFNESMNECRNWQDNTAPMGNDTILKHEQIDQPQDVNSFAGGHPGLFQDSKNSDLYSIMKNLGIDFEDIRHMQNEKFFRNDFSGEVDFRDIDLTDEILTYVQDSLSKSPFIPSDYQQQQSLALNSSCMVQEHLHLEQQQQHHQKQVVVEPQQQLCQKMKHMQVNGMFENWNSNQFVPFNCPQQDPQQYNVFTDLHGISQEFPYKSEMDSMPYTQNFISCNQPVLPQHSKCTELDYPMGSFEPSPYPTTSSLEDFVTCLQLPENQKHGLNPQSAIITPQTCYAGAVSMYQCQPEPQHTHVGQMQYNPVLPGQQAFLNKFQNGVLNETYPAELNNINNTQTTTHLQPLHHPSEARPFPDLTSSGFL

The nature of assay [3]: qHTS assay to identify small molecule that activate the aryl hydrocarbon receptor (AhR) signaling pathway - cell viability counter screen (AID 743086).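 Further: HepG2 liver cells carrying the AhR DRE luciferase reporter; series mostly up to about 70 µM; nearly all actives have a fitted effect of over 45% in size.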 In outline:
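HepG2-AhR-luc (HG2L7.5c1) cells, 4000/well, were preincubated 5 h at 37C, exposed to compound in qHTS format for 24 hr at 37C, then given CellTiter-Fluor for 30 min; viability was read as fluorescence in the reporter wells.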

The target in assay [4] is Peroxisome proliferator-activated receptor gamma (Homo sapiens) (UniProt P37231). Put plainly: qHTS assay to identify small molecule agonists of the peroxisome proliferator-activated receptor gamma (PPARg) signaling pathway (AID 743094; active means well fitted activation curve with a large enough effect in the signal ratio in the repeat runs, not every such curve was filed as active; the % refers to the signal ratio). In short, it runs like this: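 Cell-based bla reporter, HEK293H background, PPARg-driven UAS. Pre-incubation 5 h, 37C, 5% CO2. Compound 17 h, 37C. Substrate 1 h RT; fluorescence.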
Sequence of Peroxisome proliferator-activated receptor gamma (Homo sapiens) (P37231 whole entry, looked up): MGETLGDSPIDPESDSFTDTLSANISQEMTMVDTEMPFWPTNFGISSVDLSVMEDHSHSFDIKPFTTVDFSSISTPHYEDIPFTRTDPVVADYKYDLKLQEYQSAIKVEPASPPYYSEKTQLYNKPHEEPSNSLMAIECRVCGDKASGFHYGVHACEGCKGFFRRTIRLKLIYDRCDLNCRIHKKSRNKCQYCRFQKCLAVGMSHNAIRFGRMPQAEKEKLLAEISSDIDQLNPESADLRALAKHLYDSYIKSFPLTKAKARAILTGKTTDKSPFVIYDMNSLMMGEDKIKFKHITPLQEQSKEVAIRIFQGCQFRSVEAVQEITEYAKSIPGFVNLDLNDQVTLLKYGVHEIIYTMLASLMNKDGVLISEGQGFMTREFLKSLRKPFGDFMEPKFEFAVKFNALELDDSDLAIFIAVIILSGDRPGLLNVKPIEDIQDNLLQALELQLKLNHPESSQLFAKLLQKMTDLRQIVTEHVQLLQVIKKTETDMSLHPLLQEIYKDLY

Assay [5] shares this target. Put plainly: qHTS assay to identify small molecule antagonists of the peroxisome proliferator-activated receptor gamma (PPARg) signaling pathway (AID 743191; calls by dose curve; further: series mostly up to about 63 µM; nearly all actives have a fitted effect of over 30% in size). In short, it runs like this:
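GeneBLAzer PPARg UAS-bla HEK293H cells carrying a UAS-driven beta-lactamase reporter were plated at 3000 cells/well, preincubated 5 h at 37C, then given compound for 17 h at 37C; LiveBLAzer B/G FRET substrate was read after 1 h at room temperature.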

The nature of assay [6]: qHTS assay to identify small molecule antagonists of the peroxisome proliferator-activated receptor gamma (PPARg) signaling pathway - cell viability counter screen (AID 743194). Further: nearly all actives have a fitted effect of over 55% in size. In short, it runs like this:
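PPARg-UAS-bla HEK293H cells were plated, rested 5 h at 37 C, then treated with compounds plus rosiglitazone (50 nM final) for 17 h at 37 C; viability was then read by CellTiter-Glo luminescence after 30 min at room temperature.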

The nature of assay [7]: qHTS assay for small molecule agonists of the antioxidant response element (ARE) signaling pathway (AID 743202; active means well fitted activation curve with a large enough effect in the signal ratio in the repeat runs, not every such curve was filed as active; the % refers to the signal ratio). In short, it runs like this: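 Following a 16 h, 37 C exposure of reporter HepG2 cells (ARE-driven beta-lactamase, 2,000 cells/well) to compounds, FRET substrate was applied for 2 h at room temperature and fluorescence intensity recorded.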
Assay [8] can be described thus: qHTS assay for small molecule agonists of the antioxidant response element (ARE) signaling pathway - cell viability counter screen (AID 743203; calls by dose curve; further: nearly all actives have a fitted effect of over 55% in size). In outline:
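Measured in the same wells as the beta-lactamase ARE reporter, this read-out is CellTiter-Glo luminescence from HepG2 ARE-bla cells given compounds for 16 hrs.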

Assay [9] can be described thus: qHTS assay for small molecule activators of the heat shock response signaling pathway - cell viability counter screen (AID 743209). Further: nearly all actives have a fitted effect of over 50% in size. In short, it runs like this: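 Same-well multiplex: after 2.5 h room-temperature incubation with LiveBLAzer B/G substrate and fluorescence reading, CellTiter-Glo reagent was added to HSE-bla HeLa cells that had received compound for 5 h at 37 C; luminescence read after 30 min.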

A short description of assay [10]: qHTS assay for small molecule activators of the heat shock response signaling pathway (AID 743210; active means well fitted activation curve with a large enough effect in the signal ratio in the repeat runs, with a control signal flat, not every such curve was filed as active; the % refers to the signal ratio; further: series mostly up to about 63 µM). In short, it runs like this: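 Heat shock element–beta-lactamase HeLa reporter cells; qHTS with compounds for 5 h at 37 C; detection by FRET substrate fluorescence after 2.5 h at RT.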
The nature of assay [11]: qHTS assay to identify small molecule agonists of the peroxisome proliferator-activated receptor delta (PPARd) signaling pathway - cell viability counter screen (AID 743211). Further: nearly all actives have a fitted effect of over 55% in size. In short, it runs like this:
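PPARd-bla HEK293H cells (UAS-beta-lactamase reporter) were treated with compounds for 17 h at 37 C. Viability was then read in the same wells by CellTiter-Glo luminescence after 30 min at room temperature.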

For assay [12], the target named is Peroxisome proliferator-activated receptor delta (Homo sapiens) (UniProt Q03181). Put plainly: qHTS assay to identify small molecule agonists of the peroxisome proliferator-activated receptor delta (PPARd) signaling pathway (AID 743212; calls by dose curve). In short, it runs like this:
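Beta-lactamase reporter read by fluorescence (LiveBLAzer B/G FRET, 2 h, room temperature). Test agents, in DMSO, incubated at 37 C with PPARd-bla HEK293H cells.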

Assay [13] is described as follows: qHTS assay to identify small molecule antagonists of the peroxisome proliferator-activated receptor delta (PPARd) signaling pathway - cell viability counter screen (AID 743213). Further: nearly all actives have a fitted effect of over 50% in size. In outline: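 CellTiter-Glo was added to PPARd-bla HEK293H wells following 17 h compound treatment in the presence of 300 nM L165041. Luminescence was recorded after 30 min at room temperature.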

Assay [14] addresses Peroxisome proliferator-activated receptor delta (Homo sapiens) (UniProt Q03181). Put plainly: qHTS assay to identify small molecule antagonists of the peroxisome proliferator-activated receptor delta (PPARd) signaling pathway (AID 743215; active means well fitted inhibition curve with a large enough effect in the signal ratio in the repeat runs, not every such curve was filed as active; the % refers to the signal ratio;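 further: cells stimulated with agonist L165041 at 300 nM final during compound exposure; series mostly up to about 62 µM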). In short, it runs like this:
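Fluorescence from cleaved LiveBLAzer B/G FRET substrate (2 h, room temperature) reports PPARd-driven beta-lactamase in HEK293H UAS-bla cells. Cells had been treated 17 h at 37 C with compound plus 300 nM final L165041.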

Assay [15] addresses Bile acid receptor (Homo sapiens) (UniProt Q96RI1). Put plainly: qHTS assay to identify small molecule antagonists of the farnesoid-X-receptor (FXR) signaling pathway (AID 743217; active means well fitted inhibition curve with a large enough effect in the signal ratio in the repeat runs, not every such curve was filed as active; the % refers to the signal ratio). In outline: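 FRET fluorescence after 2 h room-temperature LiveBLAzer loading gives the readout. Prior step: FXR-bla HEK 293T cells, seeded and incubated 5 h, received test compounds plus 50 uM final CDCA for 16 h at 37 °C.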

A short description of assay [16]: qHTS assay to identify small molecule agonists of the farnesoid-X-receptor (FXR) signaling pathway - cell viability counter screen (AID 743218). Further: nearly all actives have a fitted effect of over 45% in size. In short, it runs like this: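 Readout: CellTiter-Glo luminescence, 30 min RT, multiplexed after the FXR-bla FRET reading. HEK 293T FXR-UAS-bla cells received compound 5 h post-plating and were incubated 16 h at 37 C.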

Assay [17] has as its target Bile acid receptor (Homo sapiens) (UniProt Q96RI1). Put plainly: qHTS assay to identify small molecule agonists of the farnesoid-X-receptor (FXR) signaling pathway (AID 743220; active means well fitted activation curve with a large enough effect in the signal ratio in the repeat runs, not every such curve was filed as active; the % refers to the signal ratio). In outline:
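FXR-UAS-bla HEK 293T cells carrying a UAS-driven beta-lactamase reporter were plated for 5 h at 37C/5% CO2, then exposed to DMSO-dissolved Tox21 10K compounds for 16 h at 37C. A LiveBLAzer B/G FRET substrate was loaded for 2 h at room temperature before fluorescence reading.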

Assay [18] can be described thus: qHTS assay to identify small molecule antagonists of the farnesoid-X-receptor (FXR) signaling pathway - cell viability counter screen (AID 743221; active means well fitted cell-killing curve with a large enough effect in the repeat runs, not every such curve was filed as active; further: nearly all actives have a fitted effect of over 50% in size). In outline: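 FXR-UAS-bla HEK 293T cells were treated with test compounds plus chenodeoxycholic acid (50 uM final) for 16 h at 37 C. Cell viability in the same wells was then read as CellTiter-Glo luminescence after 30 min at room temperature.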

In assay [19] the target is Vitamin D3 receptor (Homo sapiens) (UniProt P11473). Put plainly: qHTS assay to identify small molecule antagonists of the vitamin D receptor (VDR) signaling pathway (AID 743223; active means well fitted inhibition curve with a large enough effect in the signal ratio in the repeat runs, not every such curve was filed as active; the % refers to the signal ratio). In outline:
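VDR-bla cells were plated, incubated 4 h at 37C, then given compound and 1alpha,25-dihydroxyvitamin D3 (3 nM final). After 16 h at 37C, LiveBLAzer B/G FRET substrate was added for 2 h at room temperature and fluorescence read.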

For assay [20] the target is unchanged. Put plainly: qHTS assay to identify small molecule agonists of the vitamin D receptor (VDR) signaling pathway (AID 743222; calls by dose curve). In outline:
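Following 4 h attachment at 37C, VDR-bla cells (2,000 per well) received DMSO-dissolved compounds or controls. After 16 h incubation, LiveBLAzer B/G FRET substrate was added and fluorescence read 2 h later at room temperature.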

Inconclusive results are not listed. Activity calls are given as the source filed them. Unless noted, the call rests on the fitted dose curve; in most records, active means well fitted curve in the direction sought with a large enough effect in the repeat runs; inconclusive means weak or mixed curves; inactive means no such curve, though single readings can be large; an effect the other way counts as inactive or inconclusive.

Sequence of Peroxisome proliferator-activated receptor delta (Homo sapiens) (Q03181 whole entry, looked up): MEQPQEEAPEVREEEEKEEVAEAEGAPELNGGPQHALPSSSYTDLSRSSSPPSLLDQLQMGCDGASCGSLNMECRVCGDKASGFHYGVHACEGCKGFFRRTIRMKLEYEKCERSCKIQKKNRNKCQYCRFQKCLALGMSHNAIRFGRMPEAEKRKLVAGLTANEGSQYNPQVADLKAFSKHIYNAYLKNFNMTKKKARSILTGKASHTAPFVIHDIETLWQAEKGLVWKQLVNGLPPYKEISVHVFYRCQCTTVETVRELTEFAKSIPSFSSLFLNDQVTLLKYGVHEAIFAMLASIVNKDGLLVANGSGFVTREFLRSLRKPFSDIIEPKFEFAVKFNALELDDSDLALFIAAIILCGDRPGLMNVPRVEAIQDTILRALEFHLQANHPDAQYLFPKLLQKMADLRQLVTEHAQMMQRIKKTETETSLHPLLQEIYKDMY
Sequence of Vitamin D3 receptor (Homo sapiens) (P11473 whole entry, looked up): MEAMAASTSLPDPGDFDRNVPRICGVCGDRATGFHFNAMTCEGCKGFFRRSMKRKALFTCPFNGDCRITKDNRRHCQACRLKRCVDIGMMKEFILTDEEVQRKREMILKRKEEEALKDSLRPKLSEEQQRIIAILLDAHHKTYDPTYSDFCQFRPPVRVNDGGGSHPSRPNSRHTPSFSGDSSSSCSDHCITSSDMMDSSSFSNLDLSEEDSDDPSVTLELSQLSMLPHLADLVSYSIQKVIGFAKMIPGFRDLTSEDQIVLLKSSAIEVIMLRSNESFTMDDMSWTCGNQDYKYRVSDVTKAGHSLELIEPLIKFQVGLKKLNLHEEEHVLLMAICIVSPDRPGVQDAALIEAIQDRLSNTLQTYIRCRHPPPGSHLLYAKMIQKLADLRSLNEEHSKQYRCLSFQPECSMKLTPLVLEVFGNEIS
Sequence of Bile acid receptor (Homo sapiens) (Q96RI1 whole entry, looked up): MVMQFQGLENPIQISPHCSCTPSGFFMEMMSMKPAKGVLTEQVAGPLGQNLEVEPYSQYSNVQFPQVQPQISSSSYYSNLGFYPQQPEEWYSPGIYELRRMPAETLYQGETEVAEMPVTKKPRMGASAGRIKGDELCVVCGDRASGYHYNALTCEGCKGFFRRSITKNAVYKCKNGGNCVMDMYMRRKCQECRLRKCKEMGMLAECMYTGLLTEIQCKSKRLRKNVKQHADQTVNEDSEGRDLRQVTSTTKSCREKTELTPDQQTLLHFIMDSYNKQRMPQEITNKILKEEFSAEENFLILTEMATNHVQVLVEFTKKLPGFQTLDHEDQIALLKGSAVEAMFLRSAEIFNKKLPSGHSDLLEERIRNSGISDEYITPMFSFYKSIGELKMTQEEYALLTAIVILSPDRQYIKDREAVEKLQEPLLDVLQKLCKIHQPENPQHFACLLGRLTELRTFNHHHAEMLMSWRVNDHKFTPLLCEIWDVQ

Consider `Cc1ccccc1N=C(N)Nc1ccccc1C`, for which the Potency result in assay [1], in [2], in [3], in assay [4], in assay [5] and in [6] was “inactive” throughout. The Potency result in assay [7], in assay [8], in assay [9], in assay [10], in assay [11] and in assay [12] was “inactive” throughout. For the same compound, the Potency entry in assay [13], in [14], in assay [15], in assay [16], in [17] and in assay [18] was “inactive” in each case. The Potency entry in assay [19] is “inactive”.
`CC[N+](CC)(CCNC(=O)C(=O)NCC[N+](CC)(CC)Cc1ccccc1Cl)Cc1ccccc1Cl`: the Potency entry in assay [1], in assay [2], in assay [3], in [4], in [5] and in [7] was “inactive” throughout. The Potency result in [10], in assay [11], in assay [12], in [13], in [16] and in assay [18] was “inactive” throughout.
For `CC(O)c1ccccc1` (stereo not given), the Potency entry in [1], in assay [2], in assay [3], in [4], in assay [5] and in assay [6] was “inactive” each time. For the same compound, the Potency result in [7], in assay [8], in [9], in assay [10], in assay [11] and in assay [12] was “inactive” each time. Besides, the Potency entry in assay [13], in [14], in [16], in assay [18], in assay [20] and in assay [19] was “inactive” in each case.
Turning to `CCCCCCCCCI`, the Potency entry in assay [1], in [2], in [3], in assay [4], in assay [5] and in [6] was “inactive” in each case. The Potency result in assay [7], in assay [8], in [9], in assay [10], in assay [11] and in assay [12] was “inactive” throughout. For the same compound, the Potency result in assay [13], in [14], in [16] and in assay [18] was “inactive” each time.
With `COc1ccccc1N1CCN(CCCCNC(=O)c2ccc(-c3ccc(C(C)=O)cc3)cc2)CC1`, the Potency entry in [1], in assay [2], in [3], in assay [4], in assay [5] and in [6] was “inactive” each time. Moreover, the Potency entry in assay [8], in assay [9], in assay [10], in assay [11], in assay [12] and in [13] was “inactive” throughout. Moreover, the Potency entry in assay [14], in [15], in assay [16], in [17], in assay [18] and in [19] was “inactive” each time.
Regarding `C(=C\c1ccccc1)/c1ccccc1`, the Potency entry in assay [1], in [3], in assay [4], in assay [5], in [8] and in [10] was “inactive” throughout. Moreover, the Potency result in [11], in [12], in assay [13], in assay [15], in assay [17] and in assay [18] was “inactive” throughout. Further, the Potency entry in [19] is “inactive”. The Potency in [2] was 76.3 µM (active).
For `NCCNCCO`, the Potency result in [1], in assay [2], in assay [3], in [4], in assay [5] and in [6] was “inactive” in each case. The Potency entry in assay [7], in [8], in assay [10], in assay [11], in assay [12] and in [13] was “inactive” throughout. The Potency entry in assay [15], in assay [16], in assay [17], in [18], in [20] and in assay [19] was “inactive” throughout.
